Values joined by “and” are separate entries in the source; they are usually repeats but may differ in a detail not shown here. Identical values can stand only once. Records with an inconclusive call do not appear. Entries that show only a call come without a potency. Some compounds were tested as several samples or in several runs, with calls that do not always agree. Values without a mark were called inactive. Active and inactive are the calls of the source. The call rests on the fitted dose curve; in most records, active means well fitted curve in the direction sought with a large enough effect; inconclusive means small, poorly fitted or top-dose-only effect, or another doubt; inactive means no such curve, though single readings can be large; an effect the other way counts as inactive or inconclusive.
Columns and labels:
[1] = qHTS of pediatric cancer cell lines to identify multiple opportunities for drug repurposing: Primary screen for NB-EBc1 cells (AID 1347095)
Procedure, shortened: (§1)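 Plated cells (500-1,000 per well, growth media) were allowed to settle for 5 hours, treated with compound dilutions for 48 hours, then lysed with CellTiter-Glo for 15 min at room temperature before luminescence reading.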

[2] = qHTS of pediatric cancer cell lines to identify multiple opportunities for drug repurposing: Primary screen for U-2 OS cells (AID 1347096); further: nearly all actives have a fitted effect of over 50% in size
Procedure, shortened: (§2)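 Cells (500-1,000/well) rested 5 h, then received compounds for 48 h; metabolically active cells were measured by CellTiter-Glo luminescence. Final concentrations spanned up to 46 µM (MIPE, 11-point) or 0.59 nM-46 µM (NPC, 8-point) in primary screens, 11-point in follow-ups.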

[3] = qHTS of pediatric cancer cell lines to identify multiple opportunities for drug repurposing: Primary screen for Saos-2 cells (AID 1347097); further: nearly all actives have a fitted effect of over 40% in size
Procedure, shortened: as §1

[4] = qHTS of pediatric cancer cell lines to identify multiple opportunities for drug repurposing: Primary screen for SK-N-SH cells (AID 1347098); further: nearly all actives have a fitted effect of over 65% in size;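 on activity change, negative = cytotoxic: DMSO served as neutral control and bortezomib at 2.3 µM as positive control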
Procedure, shortened: as §2

[5] = qHTS of pediatric cancer cell lines to identify multiple opportunities for drug repurposing: Primary screen for NB1643 cells (AID 1347099); further: nearly all actives have a fitted effect of over 50% in size
Procedure, shortened: as §1

[6] = qHTS of pediatric cancer cell lines to identify multiple opportunities for drug repurposing: Primary screen for LAN-5 cells (AID 1347100)
Procedure, shortened: as §2

[7] = qHTS of pediatric cancer cell lines to identify multiple opportunities for drug repurposing: Primary screen for BT-12 cells (AID 1347101); further: nearly all actives have a fitted effect of over 25% in size
Procedure, shortened: as §2

[8] = qHTS of pediatric cancer cell lines to identify multiple opportunities for drug repurposing: Primary screen for Rh18 cells (AID 1347102); further: nearly all actives have a fitted effect of over 65% in size
Procedure, shortened: as §2

[9] = qHTS of pediatric cancer cell lines to identify multiple opportunities for drug repurposing: Primary screen for OHS-50 cells (AID 1347103); further: nearly all actives have a fitted effect of over 40% in size
Procedure, shortened: as §2

[10] = qHTS of pediatric cancer cell lines to identify multiple opportunities for drug repurposing: Primary screen for RD cells (AID 1347104); further: nearly all actives have a fitted effect of over 55% in size
Procedure, shortened: as §1
Potency means the concentration at half of the fitted maximal effect.

SMILES	Potency [1]	Potency [2]	Potency [3]	Potency [4]	Potency [5]	Potency [6]	Potency [7]	Potency [8]	Potency [9]	Potency [10]	activity change, negative = cytotoxic [1]	activity change, negative = cytotoxic [4]	activity change, negative = cytotoxic [5]	activity change, negative = cytotoxic [6]	activity change, negative = cytotoxic [9]	activity change, negative = cytotoxic [10]
COC(=O)N[C@H](C(=O)N[C@@H](Cc1ccccc1)[C@@H](O)CN(Cc1ccc(-c2ccccn2)cc1)NC(=O)[C@@H](NC(=O)OC)C(C)(C)C)C(C)(C)C	inactive	inactive	inactive	inactive	inactive	inactive	inactive	inactive	inactive	inactive	–	–	–	–	–	–
Clc1ccc2c(N3CCN(CCCN4CCN(c5ccnc6cc(Cl)ccc56)CC4)CC3)ccnc2c1	inactive	inactive	inactive	inactive	inactive	inactive	inactive	inactive	–	inactive	–	–	–	–	–	–
N=C(N)c1ccc2cc(OC(=O)c3ccc(N=C(N)N)cc3)ccc2c1	inactive	inactive	inactive	inactive	inactive	inactive	–	inactive	–	inactive	–	–	–	–	–	–
CN(C)c1ccc2nc3ccc(=[N+](C)C)cc-3sc2c1	2.09 µM (active) and 2.66 µM (active)	10600 nM (active)	1.48 µM (active) and 2.66 µM (active)	3.41 µM (active) and 5.45 µM (active)	10600 nM (active)	1680 nM (active)	6.85 µM (active) and 3.09 µM (active)	7.43 µM (active) and 3.35 µM (active)	1.37 µM (active) and 872 nM (active)	2.35 µM (active) and 3.76 µM (active)	–	–	–	–	–	–
COc1cc(C(C)=O)ccc1OCCCN1CCC(c2noc3cc(F)ccc23)CC1	inactive	inactive	inactive	inactive	inactive	inactive	–	inactive	–	–	–	–	–	–	–	–
Cc1nc2n(c(=O)c1CCN1CCC(c3noc4cc(F)ccc34)CC1)CCCC2	inactive	inactive	inactive	inactive	inactive	inactive	inactive	inactive	inactive	inactive	–	–	–	–	–	–
COCCCN1CCC(NC(=O)c2cc(Cl)c(N)c3c2OCC3)CC1	inactive	inactive	inactive	inactive	inactive	inactive	inactive	inactive	–	inactive	–	–	–	–	–	–
CC(C)C[C@H](NC(=O)[C@H](Cc1ccccc1)NC(=O)c1cnccn1)B(O)O	0.0376 µM (active)	42.2 nM (active)	469 nM (active)	42.9 nM (active)	29.9 nM (active)	16.6 nM (active)	43.2 nM (active)	29.6 nM (active)	87.1 nM (active)	53.1 nM (active)	–	–	–	–	–	–
Cc1cc2c(s1)Nc1ccccc1N=C2N1CCN(C)CC1	inactive	inactive	inactive	inactive	inactive	inactive	inactive	inactive	–	inactive	–	–	–	–	–	–
CC1(C)NC(=O)N(c2ccc([N+](=O)[O-])c(C(F)(F)F)c2)C1=O	inactive	inactive	inactive	inactive	inactive	inactive	–	inactive	inactive	inactive	–	–	–	–	–	–
CC(C)(S)[C@@H](N)C(=O)O	inactive	inactive	inactive	inactive	inactive	inactive	inactive	inactive	inactive	inactive	–	–	–	–	–	–
Nc1ccc(S(N)(=O)=O)cc1	inactive	inactive	inactive	inactive	inactive	inactive	inactive	inactive	inactive	inactive	–	–	–	–	–	–
NS(=O)(=O)c1cc(C(=O)O)c(NCc2ccco2)cc1Cl	inactive	inactive	inactive	inactive	inactive	inactive	inactive	inactive	inactive	inactive	–	–	–	–	–	–
CCN(CCO)CCCC(C)Nc1ccnc2cc(Cl)ccc12 (stereo unspecified)	1.18 µM (active)	inactive	inactive	–	–	3720 nM (active)	inactive	inactive	–	–	13.9% [at 4.84 µM]	-2.15% [at 6 µM]	19.4% [at 4.84 µM]	22.8% [at 4.84 µM]	-4.93% [at 6.18 µM]	5.84% [at 4.84 µM]
CN(C)[C@@H](CCOc1cccc2ccccc12)c1ccccc1	inactive	inactive	26400 nM (active)	inactive	inactive	inactive	–	inactive	15.5 µM (active) and 21.7 µM (active)	33200 nM (active)	–	–	–	–	–	–
O=P(O)(O)C(O)(Cn1ccnc1)P(=O)(O)O	inactive	inactive	inactive	inactive	inactive	inactive	inactive	inactive	inactive	inactive	–	–	–	–	–	–
CN1C(C(=O)Nc2ccccn2)=C(O)c2sccc2S1(=O)=O	inactive	inactive	inactive	inactive	inactive	inactive	inactive	inactive	inactive	inactive	–	–	–	–	–	–
Cc1c(OCC(F)(F)F)ccnc1CS(=O)c1nc2ccccc2[nH]1 (stereo unspecified)	inactive	inactive	inactive	inactive	inactive	inactive	inactive	inactive	–	inactive	–	–	–	–	–	–
CCN(CC)CCOc1ccc(Nc2ncc3cc(-c4c(Cl)cccc4Cl)c(=O)n(C)c3n2)cc1	1.48 µM (active)	1180 nM (active)	296 nM (active)	242 nM (active)	3720 nM (active)	1050 nM (active)	19300 nM (active)	372 nM (active)	122 nM (active)	743 nM (active)	–	–	–	–	–	–
COc1c2occc2cc2ccc(=O)oc12	inactive	inactive	inactive	inactive	inactive	inactive	inactive	inactive	inactive	inactive	–	–	–	–	–	–
